The entries come from a sample that favours hits as a whole.
HDAC3 inhib = blocks human histone deacetylase 3. hit rate 0.15% among 320,000. inhibition, % at 8.3 µM. AID 2718. recombinant HDAC3, fluorogenic peptide/trypsin coupled, fluorescence. O15379; in the data active = inhibition above about 26%, passing the limit was not always enough; inconclusive = no clear call, values can overlap the other calls
Target sequence (O15379 whole entry, looked up): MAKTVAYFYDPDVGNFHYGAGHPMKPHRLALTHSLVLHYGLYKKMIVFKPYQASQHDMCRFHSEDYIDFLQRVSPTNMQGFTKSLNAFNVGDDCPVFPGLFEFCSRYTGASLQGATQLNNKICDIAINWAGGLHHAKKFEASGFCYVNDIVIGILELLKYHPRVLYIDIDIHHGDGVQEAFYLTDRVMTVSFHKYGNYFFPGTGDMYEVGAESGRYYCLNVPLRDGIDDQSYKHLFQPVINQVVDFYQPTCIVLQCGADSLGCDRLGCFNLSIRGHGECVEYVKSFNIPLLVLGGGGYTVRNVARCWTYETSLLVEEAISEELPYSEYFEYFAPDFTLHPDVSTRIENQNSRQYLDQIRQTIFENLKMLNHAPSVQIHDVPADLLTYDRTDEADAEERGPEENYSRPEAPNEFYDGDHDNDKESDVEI
PDI turbidity = PDI (human) enzyme inhibition; P07237; PDI insulin aggregation turbidity, A650, 90 min; inhibition, % at 10 µM; hit rate 0.052% among 350,000; AID 588391;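 active = mean inhibition across replicates of 30% or more, whatever share of single replicates reach that level; inconclusive = mean inhibition below 30% while every single replicate reaches 30%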
SIRT5 inh = blocks human SIRT5 desuccinylation of peptide. Purified SirT5, succinyl-peptide AMC, trypsin-coupled fluorescence. inhibition, % at 15 µM. hit rate 1.1% among 330,000; in the data active = inhibition above about 15%; inconclusive = no clear call, values can overlap the other calls
ERAP1 HTS inh = inhibitors of human ERAP1 aminopeptidase. recombinant ERAP1, Leu-AMC fluorescence, 60 min. inhibition, % at 10.7 µM. hit rate 0.15% among 340,000. AID 652197;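 active = mean replicate inhibition of at least 30%, or all replicates individually reaching that 30% level; inactive = mean below 30% and not every replicate reaching it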;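 note: 0% = neutral control wells and 100% = L-leucinethiol positive control wells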
ERp5 inh = ERp5 (human) disulfide isomerase inhibition; Q15084; ERp5 insulin aggregation, absorbance 650 nm, 90 min; inhibition, % at 9.99 µM; hit rate 0.05% among 350,000; AID 651711;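 active = mean replicate inhibition above about 25%, with every replicate also reaching it, limit read from the data, passing the limit was not always enough; inconclusive = only one of those two criteria met; inactive = neither criterion met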
The depositor's hits bear a star; ? = inconclusive; nt = not tested or not shown; ! = not confirmed by another sample.

SMILES | HDAC3 inhib | PDI turbidity | SIRT5 inh | ERAP1 HTS inh | ERp5 inh
Cc1cc(C(=O)Nc2cccc3c2O[C@@H](CN(C)S(=O)(=O)c2ccc(Cl)cc2)[C@@H](C)CN([C@@H](C)CO)C3=O)n(C)n1 | nt | nt | 0 | -1 | 26*
CC(C)NC(=O)N[C@H]1CC[C@@H](CCNC(=O)C2CCOCC2)O[C@H]1CO | nt | nt | 2 | 0 | 1
C[C@H]1CN([C@@H](C)CO)C(=O)c2cccc(NC(=O)C3CCOCC3)c2O[C@H]1CN(C)CC1CC1 | nt | nt | 0 | 0 | 1
COC(=O)c1ccc(/C=N/NC(=O)CNc2cccc(C)c2)cc1 | -1 | 2 | 24* | 5 | -2
CCc1ccc(OCC(=O)NN2Cc3ccccc3C2=N)cc1 | -15 | -5 | 24* | 3 | -7
CO[C@@H]1CN(C)C(=O)c2cc(NS(=O)(=O)c3ccc(-c4ccccc4)cc3)ccc2OC[C@H](C)NC[C@H]1C | nt | nt | 1 | -3 | -2
O=C(O)c1ccc(NS(=O)(=O)c2ccc(Cl)c(C(=O)Nc3ccccc3)c2)cc1 | -13 | 14 | 0 | 2 | -5
CC(C)OC(=O)N(C)C[C@@H]1OCc2cn(nn2)CCCC(=O)N([C@H](C)CO)C[C@H]1C | nt | 7 | 27* | 1 | -3
COC1=CC(=Cc2c(N)n3nc(CC(=O)N4CCCCC4)sc3nc2=O)C=C(OC)C1=O | -3 | 4 | 32* | 0 | 3
CC(C)CCOc1ccc(C(=O)N2CCCC2C(=O)O)cc1 (stereo not drawn) | 6 | -2 | 17* | 2 | 8
CC(C)=NNc1nc2c(c(=O)[nH]c(=O)n2C)n1CCCc1ccccc1 | -6 | 13 | 0 | 3 | 3
O=C(O)CCNC(=O)c1ccc(NC(=O)Cc2ccc(Cl)cc2)cc1 | 3 | 2 | 26* | 0 | 11
COc1ccccc1NC(=O)N1CCCCN2[C@H](C1)[C@@H](c1ccc(C#CC3CCCC3)cc1)[C@@H]2CO | nt | nt | 16* | 1 | 9
CCO[C@H]1OC(C(=O)NCc2nc3ccccc3[nH]2)=C[C@@H](c2csc3ccccc23)[C@@H]1CCCO | 5 | 4 | -1 | 1 | 3
CCCc1cn(CC[C@H]2CC[C@H](NC(=O)CCN3CCCCC3)[C@H](CO)O2)nn1 | nt | nt | 1 | -5 | 1
CCCC(=O)n1nc(-c2ccccc2)nc1SC | 32* | 11 | nt | nt | nt
CC(NS(=O)(=O)c1ccc2[nH]c(=O)c(=O)[nH]c2c1)C(=O)O (stereo not drawn) | 5 | 8 | 25* | -1 | 2
CO[C@@H]1CN(C)C(=O)c2ccc(NC(=O)NC(C)C)cc2OC[C@H](C)N(C(=O)C2CCC2)C[C@H]1C | nt | nt | 1 | -2 | 6
C=CCn1c(SCC(=O)c2ccc(O)c(O)c2)nnc1-c1ccc(C)cc1 | -2 | -1 | 44* | 5 | 3
O=C(NCC1CC1)[C@@H]1[C@@H](CO)[C@@H]2Cn3c(cccc3=O)[C@H]1N2C(=O)c1cccnc1 | nt | nt | 2 | 1 | -4
CNC[C@H]1Oc2ccc(NC(=O)Nc3ccc(F)cc3)cc2CC(=O)N([C@H](C)CO)C[C@@H]1C | nt | nt | 36* | 1 | 1
O=C(c1ccncc1)N1C[C@H]2[C@@H](c3ccccc31)[C@@H](CO)N2C(=O)c1ccccn1 | nt | nt | -1 | -2 | 2
COC(=O)CSc1nnc([C@H](Cc2ccccc2)NC(=O)OC(C)(C)C)o1 | 0 | -2 | nt | nt | nt
COc1cc(/C=C/C(=O)NC(C)C)ccc1OCc1ccccc1 | 2 | -41 | nt | nt | nt
Cc1ccccc1C(=O)N1CCN(c2ccc(NC(=O)c3ccccc3[N+](=O)[O-])cc2)CC1 | -1 | -5 | 19* | 7 | -1
SMILES | HDAC3 inhib | PDI turbidity | SIRT5 inh | ERAP1 HTS inh | ERp5 inh
Cc1ccc(NC(=O)CN2C(=O)S/C(=C\c3ccc(OCC(=O)O)c(Br)c3)C2=O)cc1 | 4 | -4 | 17* | 0 | 5
O=S(=O)(N[C@@H]1CC[C@@H](CCn2cc(-c3cccnc3)nn2)O[C@H]1CO)c1ccccc1 | nt | nt | 16* | -4 | 8
O=C(Cn1[nH]c(=O)c2ccccc2c1=O)OCC(=O)c1ccc(F)cc1 | 0 | 3 | 16* | 0 | -10
C[C@@H]1CCCCO[C@@H](CN(C)S(=O)(=O)c2ccccc2)[C@H](C)CN([C@@H](C)CO)C(=O)c2cc(NS(C)(=O)=O)ccc2O1 | nt | nt | 1 | 0 | 6
COc1cc(/C=N/OCC(=O)Nc2cc(C)on2)ccc1OCc1ccccc1 | 5 | 2 | 28* | 1 | -1
CCCS(=O)(=O)N1CCN(C2Cc3ccccc3C2)CC1 | -4 | 0 | 17* | -2 | -5
O=C(OCCc1cc2ccccc2c(=O)o1)c1ccc(C(F)(F)F)cc1 | -15 | -3 | nt | -2 | -1
COc1ccccc1C#Cc1cnc2c(c1)C(=O)N([C@@H](C)CO)C[C@H](C)[C@@H](CN(C)C(C)=O)O2 | nt | nt | -4 | 2 | -1
Cc1ccc(S(=O)(=O)Nc2cccc3c2O[C@@H](CN(C)S(C)(=O)=O)[C@@H](C)CN([C@@H](C)CO)C3=O)cc1 | nt | nt | 4 | 8 | 0
C[C@@H]1CN([C@@H](C)CO)C(=O)Cc2cc(NS(=O)(=O)c3cccs3)ccc2O[C@H]1CN(C)Cc1ccc(-c2ccccc2)cc1 | nt | nt | 17* | -2 | -6
COc1ccc(S(=O)(=O)N(C)C[C@H]2Oc3ccc(NC(=O)C4CC4)cc3C(=O)N([C@@H](C)CO)C[C@H]2C)cc1 | nt | nt | -2 | -1 | -4
O=S(=O)(c1cccs1)N1CCCCN2[C@H](CO)[C@H](c3ccc(C4=CCCCC4)cc3)[C@@H]2C1 | nt | nt | 18* | 3 | -2
CCOC(=O)CCCCCC(=O)Nc1ccc2c(c1)C(=O)N([C@H](C)CO)C[C@@H](C)[C@@H](CN(C)S(=O)(=O)c1ccc(C)cc1)OCCCC[C@H](C)O2 | nt | nt | 21* | nt | -7
N=C(N)c1ccc(/C=C/c2ccc(C(=N)N)cc2O)cc1 | 50* | -2 | -3 | 2 | 0
CCCCCCC(=O)N(O)C1CC(=O)N(c2ccc(Cl)cc2)C1=O (stereo not drawn) | 63* | -5 | nt | -1 | -1
O=C(NCc1cccs1)c1cccnc1C(=O)O | 3 | -6 | nt | nt | nt
COc1ccc(S(=O)(=O)N(C)C[C@@H]2Oc3ccc(NC(=O)c4ccncc4)cc3CC(=O)N([C@@H](C)CO)C[C@@H]2C)cc1 | nt | nt | -4 | 1 | -5
CN1c2ccc(Br)cc2[C@@H]2[C@@H](CCN2C(=O)Nc2ccc(F)cc2)[C@H]1CO | nt | nt | 4 | 2 | -4
COc1ccc(NC(=O)Nc2ccc3c(c2)C(=O)N([C@@H](C)CO)C[C@@H](C)[C@H](CN(C)Cc2ccncc2)O3)cc1 | nt | nt | 0 | -1 | 1
